Assay results as given in the supplement of paper PMC10849652.
About 7,900 targets were measured; listed, in parts, are those with a hit and a random draw of the rest. About 0.6% of all pairs of compound and target were hits.

Tests used:
Assay in all cases: log2 fold change, soluble protein after heating vs DMSO (PISA); higher = thermal stabilisation; K562 cells, 10 uM, 30 min; active = over 0.2 and 3.5 SD of the protein, either way, in both replicates (recomputed)
[1] = compound: C1=CC=C(C=C1)[C@H](COC2=CC3=C(C=C2)NC(=O)N3)NC(=O)C4=CC=CN(C4=O)CC5=CC(=C(C=C5)F)F
Method in brief: (§1)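 K562 cells at 2×10^6 cells/mL were given 10 μM compound for 30 min. Aliquots then went through 3 min of heating across 48°C-58°C, were pooled, and were extracted in PBS with 0.5% NP-40 at 4°C, and the supernatant after 21,000xg for 90 min was quantified by TMTpro 16plex LC-MS/MS with channel sums equalised. Thermal stability relative to control samples, from duplicates, is given as log2 fold change.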

[2] = compound: CC1=C(SC2=C1C(=N[C@H](C3=NN=C(N32)C)CC(=O)N)C4=CC=C(C=C4)Cl)C
Method in brief: as §1

[3] = compound: CC1=C2C(=CC=C1)N=C(N(C2=O)C3=CC=CC=C3C)CN4C=NC5=C(N=CN=C54)N
Method in brief: as §1

[4] = compound: Cc1sc2c(c1C)C(c1ccc(Cl)cc1)=N[C@@H](CC(=O)OC(C)(C)C)c1nnc(C)n1-2
Method in brief: as §1

[5] = compound: c1ccc([C@@H]2C[C@H]2NC2CCNCC2)cc1
Method in brief: as §1

Measured: log2 fold change

AIFM2 (UniProt Q9BRQ8)
inactive: [1] 0.036 | [2] 0.047 | [3] 0.026 | [4] 0.045 | [5] 0

ARHGAP25 isoform 4 (UniProt P42331)
inactive: [1] -0.181 | [2] -0.171 | [3] -0.173 | [4] -0.018 | [5] 0.109

ATP6V0A1 isoform 3 (UniProt Q93050)
inactive: [1] 0.115 | [2] -0.07 | [3] 0.005 | [4] -0.07 | [5] -0.149

BZW2 (UniProt Q9Y6E2)
Chain of UniProt Q9Y6E2 (Q9Y6E2 whole entry, looked up): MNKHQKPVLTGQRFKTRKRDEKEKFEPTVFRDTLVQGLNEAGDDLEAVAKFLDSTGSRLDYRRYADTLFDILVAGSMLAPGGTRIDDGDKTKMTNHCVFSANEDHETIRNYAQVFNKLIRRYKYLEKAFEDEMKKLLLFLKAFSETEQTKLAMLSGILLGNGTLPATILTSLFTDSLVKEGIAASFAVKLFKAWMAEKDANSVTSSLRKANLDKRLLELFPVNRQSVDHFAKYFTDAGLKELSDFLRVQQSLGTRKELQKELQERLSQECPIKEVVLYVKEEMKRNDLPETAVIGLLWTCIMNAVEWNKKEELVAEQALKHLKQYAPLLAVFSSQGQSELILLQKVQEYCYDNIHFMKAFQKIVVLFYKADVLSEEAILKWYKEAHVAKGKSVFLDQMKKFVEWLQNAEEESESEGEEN
inactive: [1] -0.069 | [2] 0.042 | [3] 0.025 | [4] -0.033 | [5] -0.014

ARMC8 (UniProt Q8IUR7)
inactive: [1] 0.05 | [2] -0.005 | [3] 0 | [4] 0.021 | [5] 0.011

ATP5ME (UniProt P56385)
inactive: [1] 0.028 | [2] 0.117 | [3] 0.007 | [4] -0.072 | [5] 0.014

ATP6AP1 (UniProt Q15904)
inactive: [1] 0.014 | [2] -0.069 | [3] -0.009 | [4] -0.055 | [5] -0.022

BRD8 isoform 2 (UniProt Q9H0E9)
inactive: [1] 0.035 | [2] -0.091 | [3] 0.167 | [4] 0.046 | [5] 0.038

ATP1B3 (UniProt P54709)
inactive: [1] 0.012 | [2] 0.042 | [3] 0.001 | [4] 0.002 | [5] 0.006

ARL3 (UniProt P36405)
inactive: [1] -0.002 | [2] 0.04 | [3] 0.038 | [4] -0.06 | [5] -0.005

ANAPC2 (UniProt Q9UJX6)
inactive: [1] -0.017 | [2] 0.016 | [3] -0.005 | [4] 0.017 | [5] -0.049

ANKRD29 (UniProt Q8N6D5)
inactive: [1] -0.012 | [2] 0.199 | [3] 0.248 | [4] -0.029 | [5] -0.079

B4GALNT1 (UniProt Q00973)
inactive: [1] -0.029 | [2] -0.068 | [3] -0.001 | [4] -0.102 | [5] -0.062

BST2 (UniProt Q10589)
Chain of UniProt Q10589 (Q10589 whole entry, looked up): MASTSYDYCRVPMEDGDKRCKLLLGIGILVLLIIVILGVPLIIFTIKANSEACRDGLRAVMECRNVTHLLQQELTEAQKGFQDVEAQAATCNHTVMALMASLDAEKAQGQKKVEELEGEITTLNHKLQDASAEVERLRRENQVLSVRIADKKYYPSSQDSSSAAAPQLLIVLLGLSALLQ
inactive: [1] 0.056 | [2] 0.019 | [3] -0.012 | [4] 0.068 | [5] 0.055

BAIAP2 (UniProt Q9UQB8)
inactive: [1] -0.019 | [2] 0.071 | [3] 0.072 | [4] 0.014 | [5] 0.002

ACOX3 (UniProt O15254)
inactive: [1] 0.015 | [2] 0.238 | [3] -0.185 | [4] 0.131 | [5] 0.077

AUH (UniProt Q13825)
inactive: [1] 0.015 | [2] 0.065 | [3] -0.116 | [4] -0.042 | [5] -0.001

ATP6V1H (UniProt Q9UI12)
inactive: [1] -0.003 | [2] 0.065 | [3] 0.029 | [4] -0.019 | [5] -0.116

ASS1 (UniProt P00966)
inactive: [1] -0.099 | [2] -0.036 | [3] 0.032 | [4] -0.141 | [5] -0.146

BRK1 isoform 2 (UniProt Q8WUW1)
Chain of UniProt Q8WUW1 (Q8WUW1 whole entry, looked up): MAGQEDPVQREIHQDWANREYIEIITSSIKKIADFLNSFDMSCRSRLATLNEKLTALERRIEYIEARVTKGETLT
inactive: [1] 0.018 | [2] -0.018 | [3] 0.025 | [4] -0.055 | [5] -0.013

AKR1C2 (UniProt P52895)
inactive: [1] 0 | [2] -0.04 | [3] 0.086 | [4] 0.057 | [5] -0.011

ANK2 (UniProt Q01484)
inactive: [1] -0.019 | [2] 0.058 | [3] 0.071 | [4] 0.159 | [5] 0.02

ADRM1 (UniProt Q16186)
Chain of UniProt Q16186 (Q16186 whole entry, looked up): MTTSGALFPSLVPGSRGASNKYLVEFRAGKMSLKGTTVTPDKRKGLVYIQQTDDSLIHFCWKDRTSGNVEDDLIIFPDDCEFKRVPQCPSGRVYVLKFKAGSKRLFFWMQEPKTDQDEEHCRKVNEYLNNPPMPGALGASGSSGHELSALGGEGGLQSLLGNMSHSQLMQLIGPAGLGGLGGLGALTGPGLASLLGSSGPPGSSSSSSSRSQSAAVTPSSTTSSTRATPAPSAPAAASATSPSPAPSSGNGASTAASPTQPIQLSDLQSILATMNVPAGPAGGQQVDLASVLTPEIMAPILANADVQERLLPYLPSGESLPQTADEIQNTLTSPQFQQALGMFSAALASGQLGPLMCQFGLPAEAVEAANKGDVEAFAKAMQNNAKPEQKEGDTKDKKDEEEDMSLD
inactive: [1] 0.007 | [2] -0.062 | [3] -0.001 | [4] -0.019 | [5] -0.01

ARGLU1 (UniProt Q9NWB6)
inactive: [1] 0.072 | [2] -0.117 | [3] -0.013 | [4] 0.01 | [5] 0.096

AFG1L (UniProt Q8WV93)
inactive: [1] 0.025 | [2] 0.096 | [3] -0.008 | [4] -0.074 | [5] -0.129

ANP32E (UniProt Q9BTT0)
inactive: [1] -0.092 | [2] -0.037 | [3] 0.14 | [4] -0.012 | [5] 0.075

ALDH6A1 (UniProt Q02252)
inactive: [1] 0.082 | [2] 0.124 | [3] 0.128 | [4] -0.07 | [5] 0.019

ATXN3 isoform 1 (UniProt P54252)
inactive: [1] -0.012 | [2] 0.001 | [3] 0.118 | [4] -0.068 | [5] 0

ATP13A2 (UniProt Q9NQ11)
inactive: [1] 0.031 | [2] -0.075 | [3] 0.007 | [4] -0.062 | [5] 0.092

ACO2 (UniProt Q99798)
inactive: [1] 0 | [2] 0.067 | [3] 0.044 | [4] -0.023 | [5] -0.046

ABITRAM (UniProt Q9NX38)
inactive: [1] -0.037 | [2] 0.145 | [3] 0.032 | [4] -0.044 | [5] -0.016

ACADVL isoform 3 (UniProt P49748)
inactive: [1] 0.019 | [2] 0.05 | [3] 0.009 | [4] -0.011 | [5] -0.018

ACSL3 (UniProt O95573)
inactive: [1] -0.05 | [2] 0.068 | [3] 0.028 | [4] -0.014 | [5] -0.036

ADD1 isoform 3 (UniProt P35611)
Chain of UniProt P35611 (P35611 whole entry, looked up): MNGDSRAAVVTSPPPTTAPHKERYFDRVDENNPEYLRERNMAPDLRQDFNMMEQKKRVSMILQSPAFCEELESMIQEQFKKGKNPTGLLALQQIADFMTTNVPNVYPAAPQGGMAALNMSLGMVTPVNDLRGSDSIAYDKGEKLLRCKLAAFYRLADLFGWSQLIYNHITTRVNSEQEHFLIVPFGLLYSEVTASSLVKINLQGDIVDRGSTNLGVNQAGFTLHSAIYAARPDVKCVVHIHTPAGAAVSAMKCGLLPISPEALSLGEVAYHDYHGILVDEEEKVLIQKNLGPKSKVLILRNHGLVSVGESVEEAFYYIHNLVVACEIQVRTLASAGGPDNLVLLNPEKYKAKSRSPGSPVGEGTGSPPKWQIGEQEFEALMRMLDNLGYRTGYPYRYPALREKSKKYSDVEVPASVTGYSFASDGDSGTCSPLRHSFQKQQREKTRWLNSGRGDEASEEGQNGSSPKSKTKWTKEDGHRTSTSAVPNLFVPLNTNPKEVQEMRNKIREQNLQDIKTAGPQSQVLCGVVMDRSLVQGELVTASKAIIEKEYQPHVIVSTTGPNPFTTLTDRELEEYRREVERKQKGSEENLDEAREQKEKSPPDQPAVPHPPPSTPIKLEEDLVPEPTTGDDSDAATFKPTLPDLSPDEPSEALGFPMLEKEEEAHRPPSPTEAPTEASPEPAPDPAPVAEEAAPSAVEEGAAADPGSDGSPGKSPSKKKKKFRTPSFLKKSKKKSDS
inactive: [1] 0.01 | [2] -0.003 | [3] 0 | [4] -0.014 | [5] 0.024

ACSM3 (UniProt Q53FZ2)
inactive: [1] -0.046 | [2] -0.051 | [3] 0.091 | [4] -0.03 | [5] -0.029

ACSL1 (UniProt P33121)
inactive: [1] -0.019 | [2] 0.043 | [3] 0.064 | [4] 0.001 | [5] -0.03

BCLAF1 (UniProt Q9NYF8)
inactive: [1] 0.031 | [2] 0.027 | [3] -0.118 | [4] -0.013 | [5] 0.047

AARSD1 isoform 3 (UniProt Q9BTE6)
inactive: [1] -0.053 | [2] -0.068 | [3] 0.039 | [4] 0.047 | [5] 0.023

ACAP2 (UniProt Q15057)
inactive: [1] -0.009 | [2] -0.001 | [3] 0.132 | [4] 0.01 | [5] 0.011

ATP6V0A2 (UniProt Q9Y487)
inactive: [1] 0.018 | [2] -0.044 | [3] -0.007 | [4] -0.059 | [5] -0.014

ATP6V1C1 (UniProt P21283)
Chain of UniProt P21283 (P21283 whole entry, looked up): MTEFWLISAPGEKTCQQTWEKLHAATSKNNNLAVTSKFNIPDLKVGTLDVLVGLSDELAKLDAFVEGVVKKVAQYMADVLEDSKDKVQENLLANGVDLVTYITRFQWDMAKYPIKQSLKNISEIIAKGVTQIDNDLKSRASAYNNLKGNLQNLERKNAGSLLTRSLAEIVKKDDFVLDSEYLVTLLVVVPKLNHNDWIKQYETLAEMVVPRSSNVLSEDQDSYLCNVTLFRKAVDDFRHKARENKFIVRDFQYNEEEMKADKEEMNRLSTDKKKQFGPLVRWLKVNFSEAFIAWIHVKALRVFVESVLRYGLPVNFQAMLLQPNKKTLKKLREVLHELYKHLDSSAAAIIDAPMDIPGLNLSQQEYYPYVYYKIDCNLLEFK
inactive: [1] -0.011 | [2] 0.004 | [3] 0.05 | [4] -0.002 | [5] -0.039

ARFGAP1 (UniProt Q8N6T3)
inactive: [1] 0.033 | [2] 0.077 | [3] 0.074 | [4] -0.064 | [5] -0.034

ARL2BP (UniProt Q9Y2Y0)
inactive: [1] -0.076 | [2] 0 | [3] 0.14 | [4] 0.069 | [5] 0.017

ACACB (UniProt O00763)
Chain of UniProt O00763 (O00763 whole entry, looked up): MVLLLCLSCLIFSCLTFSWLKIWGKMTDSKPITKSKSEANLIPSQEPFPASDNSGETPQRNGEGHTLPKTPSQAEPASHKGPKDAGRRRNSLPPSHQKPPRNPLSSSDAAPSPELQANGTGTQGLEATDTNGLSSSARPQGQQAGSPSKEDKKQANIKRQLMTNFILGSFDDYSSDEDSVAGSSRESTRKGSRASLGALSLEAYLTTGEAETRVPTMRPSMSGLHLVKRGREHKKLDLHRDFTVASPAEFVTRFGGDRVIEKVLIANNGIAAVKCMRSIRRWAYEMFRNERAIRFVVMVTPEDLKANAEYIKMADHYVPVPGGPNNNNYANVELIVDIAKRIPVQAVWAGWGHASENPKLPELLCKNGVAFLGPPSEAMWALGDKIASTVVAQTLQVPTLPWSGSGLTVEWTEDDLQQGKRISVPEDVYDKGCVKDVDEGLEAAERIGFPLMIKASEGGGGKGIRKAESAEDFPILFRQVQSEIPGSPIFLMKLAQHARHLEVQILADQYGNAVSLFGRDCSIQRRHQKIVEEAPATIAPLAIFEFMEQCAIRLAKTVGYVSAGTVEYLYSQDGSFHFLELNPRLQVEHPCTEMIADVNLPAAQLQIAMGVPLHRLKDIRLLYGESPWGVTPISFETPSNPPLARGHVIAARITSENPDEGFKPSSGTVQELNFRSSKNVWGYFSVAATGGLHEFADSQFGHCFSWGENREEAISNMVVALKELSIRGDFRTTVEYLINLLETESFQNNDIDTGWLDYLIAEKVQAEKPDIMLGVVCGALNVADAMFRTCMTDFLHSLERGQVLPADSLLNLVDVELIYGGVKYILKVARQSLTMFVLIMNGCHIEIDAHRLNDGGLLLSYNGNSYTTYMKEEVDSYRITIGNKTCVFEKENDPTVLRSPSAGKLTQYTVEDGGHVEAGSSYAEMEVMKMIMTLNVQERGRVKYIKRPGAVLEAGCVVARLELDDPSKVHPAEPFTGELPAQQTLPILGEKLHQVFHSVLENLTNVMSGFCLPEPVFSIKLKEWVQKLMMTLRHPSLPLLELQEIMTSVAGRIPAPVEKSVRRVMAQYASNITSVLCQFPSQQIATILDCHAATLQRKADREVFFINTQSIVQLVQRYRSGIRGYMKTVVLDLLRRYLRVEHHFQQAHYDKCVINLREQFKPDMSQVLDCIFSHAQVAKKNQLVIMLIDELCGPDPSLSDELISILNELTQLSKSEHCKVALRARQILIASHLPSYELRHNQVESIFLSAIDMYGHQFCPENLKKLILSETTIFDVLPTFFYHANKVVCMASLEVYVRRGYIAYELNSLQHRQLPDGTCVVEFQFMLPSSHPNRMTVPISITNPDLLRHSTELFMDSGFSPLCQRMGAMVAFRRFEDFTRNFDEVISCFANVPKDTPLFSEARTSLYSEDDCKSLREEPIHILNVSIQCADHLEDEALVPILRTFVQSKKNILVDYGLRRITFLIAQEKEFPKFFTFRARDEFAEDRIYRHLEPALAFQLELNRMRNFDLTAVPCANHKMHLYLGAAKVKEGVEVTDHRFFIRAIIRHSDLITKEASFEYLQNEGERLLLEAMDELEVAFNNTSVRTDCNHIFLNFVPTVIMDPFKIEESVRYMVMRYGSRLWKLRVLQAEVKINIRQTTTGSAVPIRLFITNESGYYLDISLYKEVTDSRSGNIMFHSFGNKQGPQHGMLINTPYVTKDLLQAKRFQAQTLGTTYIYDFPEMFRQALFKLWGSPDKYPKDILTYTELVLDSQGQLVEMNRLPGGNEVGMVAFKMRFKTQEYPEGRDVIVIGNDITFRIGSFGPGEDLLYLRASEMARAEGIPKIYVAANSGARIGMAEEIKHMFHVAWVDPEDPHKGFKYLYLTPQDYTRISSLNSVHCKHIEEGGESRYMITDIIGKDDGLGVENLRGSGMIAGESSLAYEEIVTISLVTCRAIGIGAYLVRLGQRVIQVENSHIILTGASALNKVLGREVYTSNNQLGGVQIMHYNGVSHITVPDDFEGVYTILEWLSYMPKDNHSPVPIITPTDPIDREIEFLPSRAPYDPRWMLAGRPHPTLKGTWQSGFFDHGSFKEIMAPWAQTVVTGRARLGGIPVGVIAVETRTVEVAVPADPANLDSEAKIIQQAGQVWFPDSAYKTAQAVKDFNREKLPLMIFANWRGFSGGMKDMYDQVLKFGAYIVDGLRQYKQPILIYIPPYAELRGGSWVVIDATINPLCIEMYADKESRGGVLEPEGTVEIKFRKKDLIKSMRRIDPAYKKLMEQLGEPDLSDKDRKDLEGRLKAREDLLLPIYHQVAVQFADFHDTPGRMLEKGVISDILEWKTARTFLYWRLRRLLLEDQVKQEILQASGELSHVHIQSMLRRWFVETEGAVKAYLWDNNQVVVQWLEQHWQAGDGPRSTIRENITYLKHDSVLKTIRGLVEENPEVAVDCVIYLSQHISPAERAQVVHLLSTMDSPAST
inactive: [1] -0.044 | [2] -0.053 | [3] 0.025 | [4] 0.084 | [5] 0.007

ARF4 (UniProt P18085)
inactive: [1] 0 | [2] 0.045 | [3] 0.053 | [4] -0.082 | [5] -0.015

ABCC5 (UniProt O15440)
inactive: [1] -0.034 | [2] 0.082 | [3] -0.02 | [4] -0.001 | [5] -0.025

ARL6IP4 (UniProt Q66PJ3)
inactive: [1] 0.036 | [2] 0.027 | [3] 0.009 | [4] -0.016 | [5] -0.011

ABHD11 (UniProt Q8NFV4)
inactive: [1] -0.008 | [2] 0.127 | [3] 0.136 | [4] -0.12 | [5] -0.037

ALKBH5 (UniProt Q6P6C2)
Chain of UniProt Q6P6C2 (Q6P6C2 whole entry, looked up): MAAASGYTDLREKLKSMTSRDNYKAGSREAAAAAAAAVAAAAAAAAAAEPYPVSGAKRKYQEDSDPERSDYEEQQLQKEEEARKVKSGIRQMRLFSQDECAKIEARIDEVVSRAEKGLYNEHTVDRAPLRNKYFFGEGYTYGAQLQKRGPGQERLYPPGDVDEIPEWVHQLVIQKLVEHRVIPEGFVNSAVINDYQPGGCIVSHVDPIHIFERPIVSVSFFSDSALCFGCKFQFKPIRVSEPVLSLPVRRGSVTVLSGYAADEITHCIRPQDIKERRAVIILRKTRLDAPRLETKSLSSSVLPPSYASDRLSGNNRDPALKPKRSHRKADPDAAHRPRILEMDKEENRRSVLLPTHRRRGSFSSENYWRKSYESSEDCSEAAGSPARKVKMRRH
inactive: [1] 0.065 | [2] -0.002 | [3] 0.085 | [4] -0.024 | [5] 0.028

ATF7 isoform 6 (UniProt P17544)
inactive: [1] -0.097 | [2] 0 | [3] -0.187 | [4] 0.184 | [5] -0.034

AP2B1 isoform 2 (UniProt P63010)
inactive: [1] 0.023 | [2] -0.017 | [3] -0.016 | [4] 0.03 | [5] -0.002

AHCYL1 (UniProt O43865)
inactive: [1] 0.057 | [2] -0.004 | [3] 0.014 | [4] -0.03 | [5] -0.037
